Source: PubChem BioAssay (ICCB-Longwood Screening Facility, Harvard Medical School)
In the library only some 1.4% were active in any assay of this set; here they are far more common.
MenB inh: Mtb MenB enzyme inhibition; P9WNP5; MenB enzyme assay, absorbance read-out; inhibition, % (test concentration not listed); hit rate 0.43% among 100,000; in the data active = inhibition above about 21%, passing the limit was not always enough
Target sequence (P9WNP5 whole entry, looked up): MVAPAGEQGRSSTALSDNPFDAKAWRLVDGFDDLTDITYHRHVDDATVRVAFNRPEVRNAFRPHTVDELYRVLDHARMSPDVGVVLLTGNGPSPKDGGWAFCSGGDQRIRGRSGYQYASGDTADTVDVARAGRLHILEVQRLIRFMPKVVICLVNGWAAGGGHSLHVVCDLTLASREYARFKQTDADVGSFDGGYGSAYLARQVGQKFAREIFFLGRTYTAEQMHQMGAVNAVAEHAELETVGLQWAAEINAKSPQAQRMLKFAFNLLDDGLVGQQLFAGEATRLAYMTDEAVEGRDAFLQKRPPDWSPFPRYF
PV pol inh: poliovirus RNA polymerase inhibition | hit rate 0.66% among 150,000 | % elongation, % (compound at 16.7 µg/mL) | P03300 | poliovirus polymerase elongation, fluorescence polarization; hits give low values; in the data active = % elongation below about 90%
Mtb MbtI inh: blocks the Mycobacterium tuberculosis siderophore enzyme MbtI. inhibition, % (concentration not given with the values). P9WFX0. purified MbtI enzyme, fluorescence intensity read-out. hit rate 0.89% among 100,000; in the data active = inhibition mostly above about 56%, no sharp cut-off; inactive = mostly below about 77%
The depositor's hits bear a star; nt = no result shown.

SMILES	MenB inh	PV pol inh	Mtb MbtI inh
O=C(Cc1n[nH]c(=O)c2ccccc12)NCc1ccccc1	28	101	-6
CCC(Sc1nc2c(c(=O)[nH]1)CCCC2)C(=O)Nc1ccccc1OC (stereo not drawn)	nt	nt	37
COc1ccc(Br)cc1CNC(=O)C1CCN(C(=O)c2sccc2-n2cccc2)CC1	-14	103	-4
CCOC(=O)Nc1ccc2c(COC(=O)c3nc4nc(C)ccn4n3)cc(=O)oc2c1	-7	104	125
CCCOc1ccc(/C=C/C(=O)Nc2sc(C)c(C)c2C(=O)OCC)cc1OC	nt	73*	nt
CCn1c(N)c(C(=O)NCC2CCCO2)sc1=S (stereo not drawn)	-19	96	82*
CCCNC(=O)N(C)c1ncnnc1NC	29*	100	-4
CCc1c(C(=O)OC)nn(-c2ccc(OC)cc2)c(=O)c1C#N	-24	99	12
O=c1[nH]c2ccc(Nc3nc(CN4CCOCC4)nc4scc(-c5cccs5)c34)cc2[nH]1	4	102	78
Cc1cc(C)n(C(=O)c2cccs2)n1	5	103	1
O=C1CCCC(O)=C1N=Nc1ccccc1C(=O)O	-463	97	18
CC1=CC(=O)N(CCc2c[nH]c3ccc(OCc4ccccc4)cc23)C1=O	-26	106	nt
CC1(C)C(c2ccc(F)cc2)=[N+]([O-])C(C)(C)C(c2ccc(F)cc2)=[N+]1[O-]	-23	103	-11
O=C(CCN1c2ccccc2Sc2ccccc21)NC1=NCCS1	-9	85*	-19
O=C(O)CC1(CC(=O)Nc2ccc(-c3cn4c(n3)SCC4)cc2)CCCCC1	11	103	2
COc1cccc(C2=NN(C(=O)c3ccccc3Cl)C(c3ccco3)C2)c1 (stereo not drawn)	-31	99	15
COc1ccccc1C(C)NC(=O)c1cccc(OC(F)F)c1 (stereo not drawn)	-8	103	-14
CN(C)S(=O)(=O)c1cc(C(=O)NCC2CCCO2)c(Cl)cc1Cl (stereo not drawn)	2	99	nt
Cc1ccc(-n2sc3ccccc3c2=O)cc1	-52	102	101*
S=C(c1cccs1)N1CCOCC1	-7	100	70*
N#Cc1ccccc1S(=O)(=O)Nc1ccccc1	0	103	2
CN(c1ccccc1)S(=O)(=O)c1ccc(Cl)cc1	-18	106	nt
O=C(CSc1nnc(-c2ccco2)c(-c2ccco2)n1)N1c2ccccc2Sc2ccc(Cl)cc21	33*	101	44
Cc1cccc(C)c1Nc1nn2c(=O)c3ccccc3nc2s1	-33	88*	51
CCOc1ccccc1OCc1n[nH]c(=S)n1N	-25	101	35
SMILES	MenB inh	PV pol inh	Mtb MbtI inh
O=C(CSc1nc2ncc(Cl)cc2[nH]1)NN1C(=O)NC2(CCCCC2)C1=O	-25	102	-2
CCOC(=O)c1c(NC(=O)c2ccc(S(=O)(=O)N(C)C)cc2)sc2c1CCN(C)C2	nt	99	nt
NNc1nnc(Cl)c2ccccc12	-33	101	33
CCOC(=O)NC(=S)c1ccc(OC)cc1	-7	82*	78*
S=C1Nc2ccccc2CS1	-1	104	36
COC(=O)c1cc(-c2ccccc2)sc1NC(=O)C1CCCO1 (stereo not drawn)	-33	85*	nt
NS(=O)(=O)c1ccc(-n2ncc(Cl)c(Cl)c2=O)cc1	-7	86*	3
COc1cc2cc3c4c(cc(OC)c(OC)c4c2cc1OC)CCN3C	1	18*	nt
COc1ccc(NC(=O)c2sc3nc4n(c(=O)c3c2C)CCCCC4)cc1	-31	105	2
CN1C(=O)/C(=C2/Sc3ccc(Cl)cc3N2C)SC1=S	0	103	-4
COc1ccc(NC(=O)N(CCN(C)C)Cc2cc3cc(OC)ccc3[nH]c2=O)cc1	34*	103	80
c1ccc(-c2noc(NC3CC3)n2)cc1	0	101	-8
Cc1ccc(S(=O)(=O)N(C)c2ccccc2)cc1	-24	101	11
CCc1ccc(NC(=O)Nc2nnc(N(C)Cc3ccccc3)s2)cc1	-10	107	2
CN1/C(=C/C=C(C#N)C#N)C=Cc2ccccc21	-13	104	-7
CNC(=O)/C(=C\c1ccc(Cl)cc1)NC(C)=O	nt	103	1
CCC(=O)N(c1n[nH]c(=S)s1)C1CC1	-13	nt	91*
CN(C)/C=N/c1nnc(SCC(=O)c2ccc(Cl)cc2)s1	-11	102	10
O=C(Cc1ccccc1)Nc1sc2c(c1C(=O)Nc1ccccc1Cl)CCCC2	nt	85*	nt
O=C(CSc1nc2c(n1-c1ccccc1)CCCC2)N1CCN(C(=O)c2cccs2)CC1	-2	104	2
COC(=O)/C=C1\SCC(=O)N1CC(=O)NCCc1ccc(OC)c(OC)c1	-15	101	-4
COc1ccc(CNC(=O)C(C)OC(=O)c2ccccc2)cc1 (stereo not drawn)	1	101	-29
N#CC(C#N)=C/C=C(\Sc1nnnn1-c1ccccc1)c1ccccc1	-10	98	84*
CN(CC(=O)Nc1ccc(N2CCOCC2)cc1)Cn1nc(Nc2ccccc2F)sc1=S	-31	96	99*
CCOC(=O)c1c(NC(=O)c2ccc(Br)cc2)sc2c1CCCC2	nt	87*	nt
CCCn1c(N)nc2c1c(=O)[nH]c(=O)n2C	-34	101	-16
